The values that follow come from PubChem BioAssay (NCI).

Test systems include HCT-15 colon; HT29 colon; SNB-75 CNS; SNB-19 CNS; U251 CNS; PC-3 prostate; SK-MEL-5 melanoma; UACC-62 melanoma; LOX IMVI melanoma; SK-MEL-28 melanoma; SK-MEL-2 melanoma; EKVX NSCLC; SN12C renal; UO-31 renal; TK-10 renal; ACHN renal; CAKI-1 renal; A498 renal; CCRF-CEM leukemia; MOLT-4 leukemia.
Common to all, as to test: NCI-60 one-dose screen, 48 h (100 = growth as untreated, 0 = no growth, -100 = all killed)
What all share (conditions): 10 µM unless noted

Structures are written as SMILES. Compounds without any hit were thinned out: in the full panel of roughly 83,000, 20% have a hit.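 Method: cells in 96-well plates; compound added at one concentration; 48 h incubation; percent growth measured; values under 10 scored active.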 Values without a mark were called inactive. Active and inactive are the calls of the source.

Turning to `CC(=O)c1c(Nc2ccc(F)c(F)c2F)[nH]c2c(F)cc(F)cc2c1=O`, the growth in the assay on HCT-15 colon was 4.32% (active); in the assay with HT29 colon it was 3.62% (active); in the assay with SNB-75 CNS it was -14.8% (active); in the assay with SNB-19 CNS, 22%; with U251 CNS, 0.133% (active); with PC-3 prostate, 4.75% (active). Also, the growth in the assay on SK-MEL-5 melanoma is -75.8% (active); with UACC-62 melanoma it was -27.9% (active); in the assay on LOX IMVI melanoma it was 5.66% (active); in the assay with SK-MEL-28 melanoma, 4.71% (active); in the assay with SK-MEL-2 melanoma it was -52.6% (active); in the assay with EKVX NSCLC, 9.73% (active). The growth in the assay with SN12C renal was 1.04% (active); with UO-31 renal, 4.44% (active); in the assay on TK-10 renal, 12.7%; in the assay with ACHN renal it was 0.167% (active); in the assay with CAKI-1 renal, -10.4% (active); in the assay with A498 renal, -33.4% (active). In addition, the growth in the assay with CCRF-CEM leukemia is 6.3% (active); in the assay with MOLT-4 leukemia, -3.98% (active).
Turning to `Cn1ccnc1C(=O)/C=C/c1ccc(C(=O)Nc2ccc(F)cc2)cc1`, the growth in the assay with HCT-15 colon was 0.589% (active); in the assay with HT29 colon, 9.78% (active); in the assay with SNB-75 CNS, 33%; in the assay with SNB-19 CNS, 24.4%; with U251 CNS, 1.92% (active); in the assay on PC-3 prostate, 22.2%. For the same compound, the growth in the assay with SK-MEL-5 melanoma is 8.1% (active); in the assay on UACC-62 melanoma, 35.6%; in the assay with LOX IMVI melanoma, -59.7% (active); in the assay with SK-MEL-28 melanoma it was 60.9%; in the assay on SK-MEL-2 melanoma it was 74.6%; in the assay on EKVX NSCLC it was 26.6%. Further, the growth was 14.3% in the assay on SN12C renal; -14.2% (active) in the assay on UO-31 renal; 13.1% with TK-10 renal; -49.9% (active) in the assay on ACHN renal; 28.9% with CAKI-1 renal; -9.36% (active) in the assay with A498 renal. In addition, the growth is 2.27% (active) with CCRF-CEM leukemia and 7.92% (active) in the assay on MOLT-4 leukemia.
Regarding `Cc1cc(N2CCCCC2)nc(N2CCN(CC(=O)Nc3ccc4c(ccn4Cc4ccccc4)c3)CC2)n1`, the growth was 48.1% in the assay with HCT-15 colon; 12.4% in the assay with HT29 colon; 66.4% in the assay on SNB-75 CNS; 70% in the assay on SNB-19 CNS; 40.3% in the assay with U251 CNS; 38.7% with PC-3 prostate. The growth in the assay on SK-MEL-5 melanoma is 57.6%; in the assay with UACC-62 melanoma it was 56.5%; in the assay with LOX IMVI melanoma it was 60.7%; in the assay with SK-MEL-28 melanoma, 73.7%; in the assay with SK-MEL-2 melanoma, 65.6%; in the assay on EKVX NSCLC, 62.1%. Further, the growth in the assay on SN12C renal was 64.2%; with UO-31 renal, 30%; in the assay on TK-10 renal it was 84%; in the assay on ACHN renal, 76.6%; in the assay with CAKI-1 renal it was 56.3%; in the assay with A498 renal it was 8.63% (active). In addition, the growth with CCRF-CEM leukemia was 64.5%; with MOLT-4 leukemia, 52.6%.
Consider `COc1ccc2cc(-c3ccc(-c4ccc(C(=N)N)s4)s3)ccc2c1`, for which the growth in the assay on HCT-15 colon is -81.6% (active); with HT29 colon it was -70.8% (active); with SNB-75 CNS it was 21%; in the assay on SNB-19 CNS it was -26.8% (active); in the assay on U251 CNS, -85.9% (active); with PC-3 prostate, 23.1%. Also, the growth in the assay with SK-MEL-5 melanoma is 95.1%; in the assay on UACC-62 melanoma it was -16.3% (active); in the assay on LOX IMVI melanoma it was -58.2% (active); with SK-MEL-28 melanoma, 109%; in the assay on SK-MEL-2 melanoma it was 95.3%; with EKVX NSCLC, 0.97% (active). For the same compound, the growth in the assay with SN12C renal is -55.2% (active); with UO-31 renal, 36.6%; in the assay with TK-10 renal, 89.6%; in the assay with ACHN renal it was 27%; in the assay with CAKI-1 renal, 88.8%; with A498 renal it was 73.6%. In addition, the results for the growth in the assay with CCRF-CEM leukemia and in the assay on MOLT-4 leukemia were -14% (active) and 1.6% (active), respectively.
Turning to `COc1cc(C2=NN(C(C)=O)C(c3ccc(N(C)C)cc3)C2)cc(OC)c1OC` (stereo not given), the growth in the assay with HCT-15 colon was 102%; with HT29 colon, 108%; in the assay with SNB-75 CNS, 96.2%; with SNB-19 CNS it was 89.8%; with U251 CNS, 97.3%; in the assay on PC-3 prostate, 105%. For the same compound, the growth in the assay with SK-MEL-5 melanoma was 91.1%; with UACC-62 melanoma, 87.9%; in the assay on LOX IMVI melanoma, 96.5%; with SK-MEL-28 melanoma, 106%; with SK-MEL-2 melanoma, 90%; in the assay with EKVX NSCLC it was 94.7%. For the same compound, the growth with SN12C renal is 86.4%; in the assay with UO-31 renal, 79.6%; in the assay on TK-10 renal, 109%; in the assay with ACHN renal, 91.8%; with CAKI-1 renal it was 15.3%; in the assay with A498 renal it was 76%. The growth was 14.6% in the assay with CCRF-CEM leukemia and 80.8% with MOLT-4 leukemia.
Turning to `Cc1[nH]c(/C=C/C(=O)c2ccc(C(F)(F)F)c(F)c2)c(C)c1C(=O)NCC(C)C`, the growth is 93.8% in the assay with HCT-15 colon; 102% in the assay with HT29 colon; 89.4% in the assay on SNB-75 CNS; 92.2% with SNB-19 CNS; 100% in the assay on U251 CNS; 103% in the assay with PC-3 prostate. The growth was 99.8% with SK-MEL-5 melanoma; 96.6% in the assay on UACC-62 melanoma; 90.5% in the assay with LOX IMVI melanoma; 106% in the assay on SK-MEL-28 melanoma; 110% in the assay with SK-MEL-2 melanoma; 96.1% in the assay with EKVX NSCLC. Further, the growth in the assay on SN12C renal was 97.9%; in the assay with UO-31 renal, 92%; with TK-10 renal, 109%; in the assay on ACHN renal, 101%; in the assay with CAKI-1 renal, 94.8%; in the assay on A498 renal it was 69%. In addition, the growth with CCRF-CEM leukemia and with MOLT-4 leukemia was 101% throughout.
On to `Fc1ccc(COc2ccc(Nc3ncnc4sc5c(c34)CCCC5)cc2)cc1`, for which the growth in the assay on HCT-15 colon is 92.6%; in the assay on HT29 colon it was 77.8%; with SNB-75 CNS, 113%; with SNB-19 CNS, 100%; in the assay with U251 CNS, 90.8%; in the assay with PC-3 prostate, 72.2%. Also, the growth with SK-MEL-5 melanoma was 95.5%; in the assay with UACC-62 melanoma, 72.1%; with LOX IMVI melanoma, 99.5%; in the assay with SK-MEL-28 melanoma, 91.5%; in the assay with SK-MEL-2 melanoma, 84.4%; in the assay on EKVX NSCLC, 94.3%. Moreover, the growth was 81.1% with SN12C renal; 78.5% in the assay on UO-31 renal; 84% in the assay with TK-10 renal; 95.2% in the assay on ACHN renal; 99.6% in the assay on CAKI-1 renal; 86.2% in the assay on A498 renal. The values for the growth in the assay with CCRF-CEM leukemia and with MOLT-4 leukemia were 97.6% and 87.4%, respectively.
Regarding `C=C1C(=O)O[C@H]2[C@H]1CC/C(CNC(=O)c1cc3ccccc3[nH]1)=C\CC[C@@]1(C)O[C@@H]21`, the growth with HCT-15 colon was -78.9% (active); in the assay on HT29 colon, -59.7% (active); with SNB-75 CNS, 48.4%; with SNB-19 CNS it was 22.4%; with U251 CNS, -16.8% (active); with PC-3 prostate, -48.5% (active). Also, the growth in the assay on SK-MEL-5 melanoma is -87.6% (active); in the assay with UACC-62 melanoma, -74.9% (active); in the assay with LOX IMVI melanoma, -78.8% (active); with SK-MEL-28 melanoma, -57.6% (active); with SK-MEL-2 melanoma it was -60.8% (active); in the assay with EKVX NSCLC it was 14%. The growth in the assay on SN12C renal is -43.3% (active); in the assay with UO-31 renal, -73.5% (active); with TK-10 renal, -89.9% (active); in the assay with ACHN renal, -77.6% (active); in the assay on CAKI-1 renal it was -60.4% (active); with A498 renal, -63.4% (active). For the same compound, the results for the growth in the assay with CCRF-CEM leukemia and in the assay on MOLT-4 leukemia were -35.7% (active) and -35.5% (active), respectively.
